Most compounds without a hit are left out; they make up all but 8% or so of the library.
Lassa entry: blocks Lassa virus binding or cell entry; Lassa virus pseudotyped entry inhibition, cell-based qHTS; Potency, µM (titrated, usually from 49.2 µM), for the others: at the highest dose activity change, negative = inhibition, most hits filed as inhibitors; 18,000 tested, 4.1% active
MARV entry inh: inhibitors of Marburg virus binding or entry into cells. Marburg virus pseudotype entry/binding inhibition, cell-based. Potency, µM (series often up to 49.2 µM), without a hit: at the highest dose activity change, negative = inhibition, usual class: inhibitors. 18,000 tested, 6.5% active
* hit, by the source's call; ! = not active in a repeat; [ ] = another dose, or the depositor's remark. Calls follow the shape of the full dose curve; tested in HEK293 cells. % is scaled to controls: 0 for no effect and ±100 for the full control effect; potency is read from the fitted curve at half-maximal effect.

How did CNCC(=O)c1ccc(O)c(O)c1 do in these assays?
Lassa entry: -15%; MARV entry inh: 16µM*

What do the screens show for `Cc1c2c(c(O)c3c(O)cccc13)C(=O)O[C@H]2C1C(N(C)C)C(O)=C(C(N)=O)C(=O)[C@H]1O` (some centres not stated)?
Lassa entry: -1%; MARV entry inh: 8.9µM*

What do the screens show for `C=C(C)C(O)/C=C/c1ccc(C(F)(F)F)cc1` (configuration not stated)?
Lassa entry: 2%; MARV entry inh: -8%

What do the screens show for `CN(C)[C@@H]1C(=O)C(C(N)=O)=C(O)[C@@]2(O)C(=O)C3=C(O)c4c(O)cccc4[C@@](C)(O)[C@H]3[C@H](O)[C@@H]12`?
Lassa entry: -23%; MARV entry inh: inconclusive

What do the screens show for `O=C(NCCCN1CCCCCC1)[C@@H](c1ccccc1)C1CCCCC1`?
Lassa entry: inconclusive; MARV entry inh: 13µM*

Results for OC[C@@H](O)COc1cccc2ccccc12 ?
Lassa entry: -4%; MARV entry inh: -8%

Results for CN1CCN(CCCN2c3ccccc3Sc3ccc(Cl)cc32)CC1 ?
Lassa entry: 20µM*!; MARV entry inh: 10µM*

What do the screens show for `Nc1nc2c(ncn2C2OC(COC(=O)c3ccccc3)C(OC(=O)c3ccccc3)C2OC(=O)c2ccccc2)c(=O)[nH]1` (configuration not stated)?
Lassa entry: 11µM*; MARV entry inh: -28%

What do the screens show for `O=C(Nc1ccccc1)c1cc([N+](=O)[O-])ccc1Cl`?
Lassa entry: -25%; MARV entry inh: inconclusive

How did O=C(CCCN1CCC(n2c(=S)[nH]c3ccccc32)CC1)c1ccc(F)cc1 do in these assays?
Lassa entry: -20%; MARV entry inh: inconclusive

What do the screens show for `COC1=C(C(=O)O)N2C(=O)[C@@H](NC(=O)[C@H](N)C3=CCC=CC3)[C@H]2SC1`?
Lassa entry: -7%; MARV entry inh: 2%

How did O=C1CC[C@]2(O)[C@H]3Cc4ccc(O)c5c4[C@@]2(CCN3CC2CC2)[C@@H]1O5 do in these assays?
Lassa entry: -14%[17.8 µM]; MARV entry inh: 6%[17.8 µM]

Results for CC(C)OC(=O)c1cn(Cc2c(F)cccc2F)c2sc(-c3ccc(NC(=O)C(C)C)cc3)c(CN(C)Cc3ccccc3)c2c1=O ?
Lassa entry: 16µM*; MARV entry inh: 2.5µM*

How did S=C(SSC(=S)N1CCCCC1)N1CCCCC1 do in these assays?
Lassa entry: 10%; MARV entry inh: 9%

What do the screens show for `CC1(C)[C@@H](O)CC[C@]2(C)[C@H]3C(=O)C=C4[C@@H]5C[C@@](C)(C(=O)O)CC[C@]5(C)CC[C@@]4(C)[C@]3(C)CC[C@@H]12`?
Lassa entry: 13%; MARV entry inh: 31%

How did COc1ccccc1-c1ccnc(-n2ncc(C(=O)NCCc3cccnc3)c2C)n1 do in these assays?
Lassa entry: -22%; MARV entry inh: 3%

What do the screens show for `Cn1nccc1C(=O)NCC1CCC2(CCN(Cc3cccc4ncccc34)CC2)O1` (configuration not stated)?
Lassa entry: 0%; MARV entry inh: -6%

Results for CC1(C)CC=C(O[Si](C)(c2ccccc2)c2ccccc2)CC1 ?
Lassa entry: 2%; MARV entry inh: 2%

What do the screens show for `C[C@H]1CCC[C@H](O)CCCCCc2cc(O)cc(O)c2C(=O)O1`?
Lassa entry: -26%; MARV entry inh: 14%

Results for C[N+]1(C)CCC(OC(=O)C(O)(c2ccccc2)C2CCCC2)C1 (configuration not stated) ?
Lassa entry: inconclusive; MARV entry inh: 8%

Results for COC(=O)C(N)CS (configuration not stated) ?
Lassa entry: -7%; MARV entry inh: 6%

What do the screens show for `C=C1CCC2C(C)(CO)C(O)CCC2(C)C1C/C=C1\C(=O)OCC1O` (configuration not stated)?
Lassa entry: inconclusive; MARV entry inh: 11µM*

Results for O=c1[nH]c2ccccc2n1CCCN1CCC(n2c(=O)[nH]c3cc(Cl)ccc32)CC1 ?
Lassa entry: inconclusive; MARV entry inh: 13µM*!

What do the screens show for `CC(C)[C@@H](CC(=O)N[C@@H]1CCNC[C@H]1C(=O)N[C@H](CC(=O)N[C@@H](CCC(=O)O)CC(=O)O)Cc1ccccc1)NC(=O)C[C@H](Cc1ccccc1)NC(=O)[C@@H]1CNCC[C@H]1N`?
Lassa entry: 0%; MARV entry inh: -21%

What do the screens show for `CC(C)(C)[C@]1(O)CCN2C[C@H]3c4ccccc4CCc4cccc(c43)[C@@H]2C1`?
Lassa entry: inconclusive; MARV entry inh: 11µM*

Results for COc1ccc(CN2CCCC(c3nc(C)ncc3-c3ccc(F)cc3)C2)c(OC)c1OC (configuration not stated) ?
Lassa entry: -9%; MARV entry inh: -15%

How did [Cl-].[Cl-].[Hg+2] do in these assays?
Lassa entry: 3.2µM*; MARV entry inh: 2.8µM*

Results for O=C(NCC1CCC2(CCN(Cc3ccccc3O)CC2)O1)C1CCCO1 (configuration not stated) ?
Lassa entry: -2%; MARV entry inh: -23%

What do the screens show for `C[C@]12CCC3C(CC[C@H]4C[C@H](O)CC[C@]34C)[C@@H]1CC[C@@H]2C(=O)CO` (some centres not stated)?
Lassa entry: -14%; MARV entry inh: 15%

How did Nc1c2ccccc2nc2ccccc12 do in these assays?
Lassa entry: inconclusive; MARV entry inh: 14µM*

Results for CCOc1ccc2nc3cc(N)ccc3c(N)c2c1 ?
Lassa entry: 22%; MARV entry inh: 2%

How did COc1ccc(NC(=O)c2ccc(-c3ccc(-c4noc(C)n4)cc3C)cc2)cc1OCCN(C)C do in these assays?
Lassa entry: 22µM*; MARV entry inh: 3.5µM*

Results for Cc1ccc2[nH]c(-c3cccc(F)c3)cc(=O)c2c1 ?
Lassa entry: 9%; MARV entry inh: inconclusive

How did CCCN(CCC)C(=O)C(CCC(=O)OCCCN1CCN(CCOC(=O)Cc2c(C)n(C(=O)c3ccc(Cl)cc3)c3ccc(OC)cc23)CC1)NC(=O)c1ccccc1 (configuration not stated) do in these assays?
Lassa entry: 22µM*; MARV entry inh: 14µM*

How did CN(C)CCC1(c2ccc(Cl)cc2)Cc2ccccc2C(=O)O1 (configuration not stated) do in these assays?
Lassa entry: -15%; MARV entry inh: 35µM*

Results for C=C1[C@@H]2C[C@@]3([C@H]1O)[C@H]1C[C@@H]4[C@@]5(C)CC[C@H](O)[C@]4([C@H]1N(CC)C5)[C@H]3C[C@H]2O ?
Lassa entry: -10%[17.8 µM]; MARV entry inh: -3%[17.8 µM]

What do the screens show for `COc1ccc(C2/C=C\C(c3ccc(OC)cc3)N(Cc3ccc(F)cc3)C(=O)C(=O)N2Cc2ccc(F)cc2)cc1` (configuration not stated)?
Lassa entry: -24%; MARV entry inh: 10µM*

Results for CCC(C)(C)OC(=O)N[C@@H](Cc1c[nH]c2ccccc12)C(=O)N[C@@H](CCSC)C(=O)N[C@@H](CC(=O)O)C(=O)N[C@@H](Cc1ccccc1)C(N)=O ?
Lassa entry: -4%; MARV entry inh: -1%

What do the screens show for `COc1ccc(O)c(CN2CCC3(CCC(CNC(=O)c4ccccc4)O3)CC2)c1` (configuration not stated)?
Lassa entry: -9%; MARV entry inh: inconclusive

What do the screens show for `COc1ccc2[nH]c(-c3cccc(F)c3)cc(=O)c2c1`?
Lassa entry: -11%; MARV entry inh: inconclusive

How did CCOC(=O)C(Cc1ccc(O)cc1)NC(C)=O (configuration not stated) do in these assays?
Lassa entry: 13%; MARV entry inh: 26%

What do the screens show for `Cc1cc(O)c2ccccc2c1O`?
Lassa entry: inconclusive; MARV entry inh: 2%

Results for CCN(CC)CCNC(=O)c1c(C)[nH]c(/C=C2\C(=O)Nc3ccc(F)cc32)c1C ?
Lassa entry: inconclusive; MARV entry inh: 8.9µM*

Results for Cn1ccc2c(N(Cc3ccccc3)Cc3ccccc3)cc3c(c21)C1CCC3O1 (configuration not stated) ?
Lassa entry: 17%; MARV entry inh: -10%

High-throughput results (PubChem)
